Here are results for 16 compounds from PubChem BioAssay (EPA / NIEHS).

The term AC50 denotes the midpoint of the concentration-response curve, whichever way the signal moves.

Read-out in one assay: CD38, CD38 (gene 952)
In words: BSK_SAg_CD38: BioMAP Diversity Plus: SAg Assay for CD38 Biomarker Activity (AID 2283087). To be noted: primary human HUVEC with PBMC; actives raise or lower the signal. In short, it runs like this:
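Fluorescence ELISA of cell-surface CD38 served as the read-out, with either increase or decrease fitted against DMSO controls. Cells were a human umbilical vein endothelium plus PBMC co-culture under SEB/TSST-1 stimulation, measured 24 h after dosing.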

Read-out in a further assay: CD40, CD40 (gene 958)
Briefly: BSK_SAg_CD40: BioMAP Diversity Plus: SAg Assay for CD40 Biomarker Activity (AID 2283088). Conditions: primary human HUVEC with PBMC; actives raise or lower the signal. In short, it runs like this: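 Fluorescence ELISA read-out of CD40 from umbilical vein endothelium plus peripheral blood mononuclear cells, sampled 24 h after dosing. Values come from bidirectional curve fitting with DMSO as baseline.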

Read-out in another assay: CD69, CD69 (gene 969)
In words: BSK_SAg_CD69: BioMAP Diversity Plus: SAg Assay for CD69 Biomarker Activity (AID 2283089).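 For AC50: cell surface CD69 protein quantified by ELISA with fluorescence detection.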 To be noted: primary human HUVEC with PBMC; actives raise or lower the signal. In outline: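 Values derive from bidirectional fitting relative to DMSO vehicle. Cells: umbilical vein endothelium plus peripheral blood mononuclear cells, treated 24 h before fluorescent ELISA for CD69.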

Read-out in assay [1]: Monocyte Chemoattractant Protein-1 (MCP1), CCL2 (gene 6347)
Briefly: BSK_SAg_MCP1: BioMAP Diversity Plus: SAg Assay for Monocyte Chemoattractant Protein-1 (MCP1) Biomarker Activity (AID 2283090). To be noted: primary human HUVEC with PBMC; actives raise or lower the signal. In outline:
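MCP-1 levels in the endothelial–PBMC SAg co-culture were quantified by ELISA at 24 h post-dosing; both increases and decreases versus DMSO scored. Cytotoxicity monitored by SRB total protein in parallel cultures.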

Read-out in assay [2]: E-selectin (Homo sapiens) (UniProt P16581)
In words: BSK_SAg_Eselectin: BioMAP Diversity Plus: SAg Assay for Eselectin Biomarker Activity (AID 2283091). To be noted: primary human HUVEC with PBMC; actives raise or lower the signal. In outline: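 Primary human endothelial cells and peripheral blood mononuclear cells were co-cultured and exposed to chemical for 24 hours. E-selectin levels were then quantified by ELISA, with bidirectional curve fitting normalised to DMSO controls.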

Read-out in assay [3]: Monokine induced gamma interferon (MIG), CXCL9 (gene 4283)
In words: BSK_SAg_MIG: BioMAP Diversity Plus: SAg Assay for Monokine induced gamma interferon (MIG) Biomarker Activity (AID 2283092). Conditions: primary human HUVEC with PBMC; actives raise or lower the signal. In outline:
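Values reflect bidirectional fitting of ELISA-measured MIG against DMSO vehicle, taken 24 h after dosing of a co-culture of human umbilical vein endothelial cells and peripheral blood mononuclear cells.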

Read-out in assay [4]: Interleukin-8 (IL8), CXCL8 (gene 3576)
Briefly: BSK_SAg_IL8: BioMAP Diversity Plus: SAg Assay for Interleukin-8 (IL8) Biomarker Activity (AID 2283094). Conditions: primary human HUVEC with PBMC; actives raise or lower the signal. In short, it runs like this: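 In this co-culture of human umbilical vein endothelium with peripheral blood mononuclear cells, IL-8 is assayed by ELISA at 24 h. DMSO serves as baseline for bidirectional curve fitting.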

Assay [5] is described as follows: BSK_SAg_Proliferation: Cell Proliferation Assessment in the BioMAP Diversity Plus: SAg Assay (AID 2283095).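 Note: relative cell number as total protein by SRB absorbance in sub-confluent culture.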 To be noted: primary human HUVEC with PBMC. In short, it runs like this:
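Readout is SRB-stained protein (560 nm) in a primary human HUVEC and PBMC co-culture; sub-confluent cultures are read at 96 h. Activity is fitted bidirectionally using DMSO as baseline.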

Assay [6] in a line: BSK_SAg_SRB: Viability Assessment in the BioMAP Diversity Plus: SAg Assay (AID 2283096).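 Note: cells read one day after compound addition; hits may be either gain or loss of signal compared with DMSO.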 To be noted: primary human HUVEC with PBMC. In outline:
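Human umbilical vein endothelial cells co-cultured with PBMC, read 24 h after compound dosing. Total protein measured by sulforhodamine B staining (0.1% SRB after 10% TCA fixation, absorbance 560 nm); bidirectional fit versus DMSO baseline.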

Assay [7] can be described thus: BSK_SAg_PBMCCytotoxicity: PBMC Cytotoxicity Assessment in the BioMAP Diversity Plus: SAg Assay (AID 2283093).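 Note: PBMC viability measured as Alamar Blue reduction fluorescence at 546/580 nm; fitted both ways against DMSO so a hit may be loss or gain of signal.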 To be noted: primary human HUVEC with PBMC. In short, it runs like this: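 HUVEC/PBMC co-culture; PBMC exposed to chemical 1 h before SEB and TSST-1 activation (20 ng/mL each), incubated 90 h, then Alamar Blue 6 h, fluorescence 546/580 nm. Bidirectional fit versus DMSO baseline.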

Active and inactive are the calls of the source. Rule for the calls: active = hit-call score of the fitted dose curve at least 0.9, where 1 is the maximum; inactive = score below 0.9.

Sequence of E-selectin (Homo sapiens) (P16581 whole entry, looked up): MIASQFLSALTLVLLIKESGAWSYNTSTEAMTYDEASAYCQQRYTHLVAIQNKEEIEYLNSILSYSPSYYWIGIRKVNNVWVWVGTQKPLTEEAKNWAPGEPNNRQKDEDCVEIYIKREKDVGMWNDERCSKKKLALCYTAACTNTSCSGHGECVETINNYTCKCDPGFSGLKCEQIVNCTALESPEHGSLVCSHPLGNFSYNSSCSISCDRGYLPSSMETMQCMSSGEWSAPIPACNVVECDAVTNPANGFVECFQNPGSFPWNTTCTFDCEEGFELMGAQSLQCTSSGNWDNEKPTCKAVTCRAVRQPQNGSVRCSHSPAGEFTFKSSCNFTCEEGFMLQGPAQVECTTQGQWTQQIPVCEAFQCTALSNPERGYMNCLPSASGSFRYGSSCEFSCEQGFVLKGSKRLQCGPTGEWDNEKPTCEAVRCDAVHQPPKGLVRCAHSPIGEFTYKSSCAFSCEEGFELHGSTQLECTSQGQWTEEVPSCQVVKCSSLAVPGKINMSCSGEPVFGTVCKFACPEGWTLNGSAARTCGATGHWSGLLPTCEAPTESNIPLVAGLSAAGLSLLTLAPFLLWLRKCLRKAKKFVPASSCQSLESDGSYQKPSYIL

`CC1=C(C)S(=O)(=O)CCS1(=O)=O`: the outcome with CD38, CD38 (gene 952) is “inactive”; with CD40, CD40 (gene 958), “inactive”; with CD69, CD69 (gene 969) it was “inactive”; in [1], “inactive”; in assay [3], “inactive”; in assay [4], “inactive”. Besides, the result in [5] and in assay [6] was inactive. Also, the AC50 in assay [2] is 3.97 µM (active).

Consider `CCN(CC)CCOc1ccc(C(=C(Cl)c2ccccc2)c2ccccc2)cc1`, for which the AC50 with CD38, CD38 (gene 952) was 8.84 µM (active); with CD40, CD40 (gene 958), 11 µM (active); in the assay with CD69, CD69 (gene 969) it was 12.4 µM (active); in [1], 11.2 µM (active); in assay [2], 13.5 µM (active); in [3], 13.8 µM (active). Further, the AC50 in assay [4] was 7.87 µM (active); in assay [5] it was 3.54 µM (active); in [6], 11.1 µM (active).

Consider `NC(=Nc1ccccc1)Nc1ccccc1`, for which the outcome was “inactive” in the assay with CD38, CD38 (gene 952); “inactive” with CD40, CD40 (gene 958); “inactive” in the assay with CD69, CD69 (gene 969); “inactive” in [1]; “inactive” in assay [3]; “inactive” in assay [4]. For the same compound, the outcome in assay [5] was inactive.

With `O=C(O)CN(CC(=O)O)CC(=O)O`, the outcome was “inactive” with CD38, CD38 (gene 952); “inactive” with CD40, CD40 (gene 958); “inactive” in the assay with CD69, CD69 (gene 969); “inactive” in assay [1]; “inactive” in [2]; “inactive” in assay [3]. For the same compound, the result in assay [4] and in assay [6] was inactive. The AC50 in assay [5] was 29.1 µM (active).

As for `CC(=O)S[C@H](C(=O)N[C@H]1Cc2ccccc2[C@H]2CCC[C@@H](C(=O)O)N2C1=O)C(C)C`, the outcome with CD38, CD38 (gene 952) was “inactive”; with CD40, CD40 (gene 958) it was “inactive”; in the assay with CD69, CD69 (gene 969), “inactive”; in assay [1], “inactive”; in [2] it was “inactive”; in assay [3], “inactive”. Moreover, the outcome in [4] was inactive. The AC50 in assay [5] was 7.81 µM (active).

Turning to `CC(=O)OC1CC(C)OC(C)O1` (centres undefined), the outcome in the assay with CD38, CD38 (gene 952) was “inactive”; with CD40, CD40 (gene 958), “inactive”; with CD69, CD69 (gene 969), “inactive”; in assay [1] it was “inactive”; in [2], “inactive”; in assay [3] it was “inactive”. The outcome in assay [4] and in [6] was inactive. Further, in assay [5], the AC50 was 13.5 µM (active).

For the compound `CC(C)c1cccc(C(C)C)c1`, the outcome with CD38, CD38 (gene 952) is “inactive”; with CD40, CD40 (gene 958) it was “inactive”; in the assay with CD69, CD69 (gene 969) it was “inactive”; in [1], “inactive”; in assay [2], “inactive”; in [3] it was “inactive”. The outcome in assay [4], in assay [5] and in [6] was inactive.

In the case of `O=C(O)CC(O)(CC(=O)O)C(=O)O`, the outcome is “inactive” in the assay with CD38, CD38 (gene 952); “inactive” with CD40, CD40 (gene 958); “inactive” with CD69, CD69 (gene 969); “inactive” in [1]; “inactive” in [2]; “inactive” in assay [3]. The outcome in assay [4], in [5] and in assay [6] was inactive.

Take `OCC(CO)n1cnc(-c2ccc(F)cc2)c1-c1ccnc(Oc2ccccc2)n1`: the outcome with CD38, CD38 (gene 952) was “inactive”; with CD40, CD40 (gene 958), “inactive”; in assay [2], “inactive”; in assay [3] it was “inactive”; in assay [6], “inactive”. In addition, the AC50 was 3.97 µM (active) with CD69, CD69 (gene 969); 2.02 µM (active) in [1]; 0.24 µM (active) in assay [4]; 18.1 µM (active) in assay [5].

With `O=C(Oc1ccccc1)c1cccc(C(=O)Oc2ccccc2)c1`, the outcome with CD38, CD38 (gene 952) was “inactive”; with CD40, CD40 (gene 958) it was “inactive”; in the assay with CD69, CD69 (gene 969), “inactive”; in assay [1], “inactive”; in [2] it was “inactive”; in [3], “inactive”. Besides, the result in [4] was inactive. Moreover, the concentration at half-maximal activity (AC50) in assay [5] is 24.2 µM (active).

As for `CC(C)OC(=O)C(C)(C)Oc1ccc(C(=O)c2ccc(Cl)cc2)cc1`, the AC50 with CD38, CD38 (gene 952) was 16.1 µM (active); in assay [1], 20 µM (active); in assay [2], 33.5 µM (active); in assay [4], 29.1 µM (active); in assay [5], 29.5 µM (active); in assay [6], 28.9 µM (active). Moreover, the result in assay [3] and in assay [7] was inactive.

Regarding `CCCCCCCCCCCCCCOS(=O)(=O)O`, the AC50 with CD38, CD38 (gene 952) was 20 µM (active). Further, the outcome with CD40, CD40 (gene 958) is “inactive”; with CD69, CD69 (gene 969), “inactive”; in [1] it was “inactive”; in assay [2] it was “inactive”; in [3] it was “inactive”; in assay [4] it was “inactive”. Further, the result in [5] and in assay [6] was inactive.

Consider `CC(C)(C)c1ccccc1`, for which the outcome is “inactive” with CD38, CD38 (gene 952); “inactive” with CD40, CD40 (gene 958); “inactive” in the assay with CD69, CD69 (gene 969); “inactive” in assay [1]; “inactive” in [2]; “inactive” in [3]. In addition, the result in assay [4], in assay [5] and in assay [6] was inactive.

`COC(=O)CCCC(=O)OC`: the outcome with CD38, CD38 (gene 952) is “inactive”; with CD40, CD40 (gene 958), “inactive”; with CD69, CD69 (gene 969), “inactive”; in assay [1], “inactive”; in assay [2], “inactive”; in assay [3], “inactive”. Further, the result in [4], in assay [5] and in assay [6] was inactive.

`Cc1occc(=O)c1O`: the outcome with CD38, CD38 (gene 952) is “inactive”; with CD40, CD40 (gene 958), “inactive”; with CD69, CD69 (gene 969), “inactive”; in assay [1], “inactive”; in [2] it was “inactive”; in assay [3] it was “inactive”. In addition, the outcome in assay [4], in [5] and in assay [6] was inactive.

As for `CC(C)(O)c1ccc(CNC(=O)c2cccnc2Oc2ccc(F)cc2)cc1`, the AC50 with CD38, CD38 (gene 952) was 1.19 µM (active); in assay [1] it was 1.16 µM (active); in assay [2], 0.737 µM (active). The outcome with CD40, CD40 (gene 958) is “inactive”; with CD69, CD69 (gene 969), “inactive”; in assay [3] it was “inactive”; in assay [4] it was “inactive”; in assay [5], “inactive”; in [6] it was “inactive”.
